Source: PubChem BioAssay AID488850 (National Center for Advancing Translational Sciences (NCATS), 2010)
Records with an inconclusive call do not appear. Calls of active or inactive are those of the source. Calls come from the whole dose curve; as a rule, active = well fitted activation curve with a large enough effect; inconclusive = small, poorly fitted or top-dose-only effect; inactive = flat fitted curve, though single readings scatter.

These molecules were tested against Lysosomal acid glucosylceramidase (Homo sapiens) (UniProt P04062) (assay: qHTS Assay for Inhibitors and Activators of N370S glucocerebrosidase as a Potential Chaperone Treatment of Gaucher Disease: Purified N370S Glucocerebrosidase Confirmation for Probe SAR). Conditions: purified N370S GC, 4MU-glucoside fluorescence, 40 min; series mostly up to 57.5 µM.
Chain of Lysosomal acid glucosylceramidase (Homo sapiens) (P04062 whole entry N409S): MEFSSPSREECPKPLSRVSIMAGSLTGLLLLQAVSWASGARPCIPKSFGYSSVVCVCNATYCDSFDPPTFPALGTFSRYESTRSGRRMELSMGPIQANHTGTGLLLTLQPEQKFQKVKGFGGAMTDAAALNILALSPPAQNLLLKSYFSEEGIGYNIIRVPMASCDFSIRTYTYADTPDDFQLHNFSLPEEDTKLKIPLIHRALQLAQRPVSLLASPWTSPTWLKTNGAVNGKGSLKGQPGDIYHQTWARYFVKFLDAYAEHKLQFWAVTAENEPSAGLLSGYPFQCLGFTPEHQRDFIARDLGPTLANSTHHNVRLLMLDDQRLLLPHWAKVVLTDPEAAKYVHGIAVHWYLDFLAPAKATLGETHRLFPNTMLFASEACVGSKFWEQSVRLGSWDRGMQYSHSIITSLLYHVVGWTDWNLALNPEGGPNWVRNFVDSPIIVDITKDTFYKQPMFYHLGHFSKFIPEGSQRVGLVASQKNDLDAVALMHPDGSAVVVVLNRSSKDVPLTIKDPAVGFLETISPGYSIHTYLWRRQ
Excerpt: NIH Chemical Genomics Center [NCGC] NIH Molecular Libraries Probe Production Centers Network [MLPCN] MLPCN Grant: MH086442-01 Assay Submitter (PI): Wei Zheng Glucocerebrosidase (GC) catalyzes the hydrolysis of beta-glucocerebroside to glucose and ceramide in lysosomes. Mutations in the glucocerebrosidase gene result in Gaucher disease, an autosomal recessive lysosomal storage disorder. Many of the mutations encountered in patients with Gaucher disease are missense alterations that may cause misfolding, decreased stability and/or mistrafficking of this lysosomal protein. […] These inhibitors include iminosugar analogs and three non-iminosugar inhibitors identified from a previous HTS of 62,000 compounds with the wild type recombinant enzyme. However, the enhancement of enzyme activity by the chaperone action of an enzyme inhibitor must be balanced against the direct inhibition of the enzyme. An enzyme activator could also function as a chaperone by binding to the enzyme and helping to correct its misfolding and mistrafficking. While activators for GC have not yet been identified, they may have better therapeutic potential than inhibitors. Therefore the discovery and development of chemical activators may provide a new strategy for the chaperone therapy. We have optimized a new assay using N370S mutant GC derived from the spleen of a Gaucher patient. […] In addition, the MLPCN compound library has expanded, which increases the chance of finding new and better probes. This assay characterizes compound activity using purified mutant enzyme instead of tissue homogenate. Compound activity differences may be due to the absence of endogenous cofactors found in tissue homogenate.
NCGC Assay Protocol Summary: This is a fluorogenic enzyme assay with 4-methylumbelliferyl-beta-D-glucopyranoside as the substrate and purified N370S glucocerebrosidase as the enzyme preparation. Upon the hydrolysis of this fluorogenic substrate, the resulting product, […] which can be detected by a standard fluorescence plate reader. Data were normalized to the controls for basal activity (without enzyme) and 100% activity (with enzyme). The AC50 values were determined from concentration-response data modeled with the standard Hill equation. Assay buffer: 50 mM citric acid (titrated with potassium phosphate to pH 5.0), 100 mM potassium chloride, 10 mM sodium chloride, 1 mM magnesium chloride, 0.01% Tween-20. 1536-well assay protocol: (1) Add 2 ul/well of glucocerebrosidase enzyme solution (5 nM final) (2) Add 23 nL compounds in DMSO solution. The final titration was 0.5 nM to 58 uM. (3) Add 2 ul of substrate (1 mM final) (4) Incubate at 37C for 40 min. (5) Add 2 ul stop solution (1M NaOH and 1M Glycine mixture, pH 10) (6) Detect the assay plate in a ViewLux plate reader (PerkinElmer) with Ex=365 nm and Em=440nm. Keywords: Glucocerebrosidase, beta-glucosidase, Gaucher Disease, pharmacological chaperone, chaperone therapy, high throughput screening, glucocerebrosidase inhibitor, MLSMR, MLSCN, NIH Roadmap, qHTS and NCGC

SMILES	Potency
COc1ccc(NC(=O)c2cnn3c(C)cc(C)nc23)cc1Cl	25.9 µM (active)
CC(=O)c1ccc(NC(=O)c2cnn3c(C)cc(C)nc23)cc1	inactive
Cc1cc(C)n2ncc(C(=O)Nc3ccc4c(c3)OCO4)c2n1	5.17 µM (active)
COc1ccc(NC(=O)c2cnn3c(C)cc(C)nc23)cc1	14.6 µM (active)
Cc1cc(C)n2ncc(C(=O)Nc3ccc4c(c3)CCC4)c2n1	11.6 µM (active)
Cc1cc(C)n2ncc(C(=O)NCc3ccccc3)c2n1	13 µM (active)
Cc1cc(C)n2ncc(C(=O)Nc3ccc(Br)cc3)c2n1	16.3 µM (active)
CNC(=O)c1cnn2c(C)cc(C)nc12	inactive
Cc1cc(C)n2ncc(C(=O)NC3CCC(C(C)(C)C)CC3)c2n1 (stereo unspecified)	7.3 µM (active)
Cc1ccc(NC(=O)c2cnn3c(C)cc(C)nc23)c(C)c1	23.1 µM (active)
Cc1cc(C)n2ncc(C(=O)Nc3ccc(C(F)(F)F)cc3)c2n1	13 µM (active)
CCc1ccc(NC(=O)c2cnn3c(C)cc(C)nc23)cc1	16.3 µM (active)
Cc1cc(C)n2ncc(C(=O)Nc3ccc(C)c(C)c3)c2n1	7.3 µM (active)
Cc1ccc(NC(=O)c2cnn3c(C)cc(C)nc23)cc1	16.3 µM (active)
Cc1cc(C)n2ncc(C(=O)Nc3ccccc3C)c2n1	13 µM (active)
Cc1cc(C)n2ncc(C(=O)Nc3ccccc3)c2n1	9.19 µM (active)

SMILES	Potency
CC(=O)c1cccc(NC(=O)c2cnn3c(C)cc(C)nc23)c1	20.6 µM (active)
Cc1cc(C)n2ncc(C(=O)Nc3cccc(C(F)(F)F)c3)c2n1	20.6 µM (active)
C#Cc1ccc(NC(=O)c2cnn3c(C)cc(C)nc23)cc1	6.51 µM (active)
COc1ccc(NC(=O)c2cnn3c(C)cc(C)nc23)cc1F	5.8 µM (active)
CC(=O)Nc1ccccc1NC(=O)c1cnn2c(C)cc(C)nc12	inactive
Cc1cc(C)n2ncc(C(=O)N3CCCC3)c2n1	inactive
O=C(Nc1cnn(Cc2ccc(F)cc2)c1)c1cnn2c(C(F)F)cc(-c3ccccc3)nc12	10.3 µM (active)
Cc1cc(C)n2ncc(C(=O)NC3CCCCC3)c2n1	11.6 µM (active)
Cc1cc(C)n2ncc(C(=O)Nc3ccc(S(C)(=O)=O)cc3)c2n1	inactive
Cc1cc(C)n2ncc(C(=O)Nc3ccncc3)c2n1	inactive
O=C(Nc1ccccc1Sc1ccccc1)c1cnn2c1NC(=C1CC1)C=C2C(F)F	16.3 µM (active)
Cc1cccc(NC(=O)c2cnn3c(C)cc(C)nc23)c1	18.3 µM (active)
Cc1cc(C)n2ncc(C(=O)NCc3ccco3)c2n1	20.6 µM (active)
Cc1cc(C)n2ncc(C(=O)Nc3ccc4c(c3)OCCO4)c2n1	16.3 µM (active)
Cc1cc(C)n2ncc(C(=O)Nc3cccc(C#N)c3)c2n1	inactive
